# Laboratory results published in PubChem BioAssay AID1159580 (chemical genetic matrix, 2015).
# “And” between values parts separate entries of the source, which are not always exact repeats. Equal values may be shown once. The campaign covered roughly 5,500 compounds. About 2,000 (36%) were called active. Not shown: some 18% with an inconclusive outcome. The list shows a part of the results. Values without a mark were called inactive. No stated cut-off is given here; in the data, active means normalized growth mostly below about 0.91 (no sharp cut-off); inconclusive means no clear call, values can overlap the other calls; inactive means mostly above about 0.92.
# Test: chemical genetic growth profiling, strain panel (AID 1159580);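 further: tested at 20 µM; growth read once vehicle control cultures reached saturation at 30 °C; 1 = growth at the plate median or of vehicle wells; lower values mean less growth of the strain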
# Conditions: S. cerevisiae deletion strains, growth OD
compound,measurement,setting,value
O=c1c(O)cc([C@H]2Oc3cc(O)cc(O)c3C[C@H]2O)cc2c([C@H]3Oc4cc(O)cc(O)c4C[C@H]3O)cc(O)c(O)c12,normalized growth,"locus YAL013W, strain DEP1, active compounds read low",1.01
same,normalized growth,"locus YAL021C, strain ccr4, active compounds read low",1.01
same,normalized growth,"locus YAL026C, strain drs2, active compounds read low",1.04
same,normalized growth,"locus YAL030W, strain snc1, active compounds read low",1.04
same,normalized growth,"locus YBL061C, strain skt5, active compounds read low",1.03
same,normalized growth,"locus YBR009C, strain hhf1, active compounds read low",1.04
same,normalized growth,"locus YBR021W, strain FUR4, active compounds read low",1.01
same,normalized growth,"locus YBR023C, strain chs3, active compounds read low",1.02
same,normalized growth,"locus YBR171W, strain sec66, active compounds read low",1.06
same,normalized growth,"locus YBR229C, strain ROT2, active compounds read low",0.998
same,normalized growth,"locus YBR231C, strain swc5, active compounds read low",1.02
same,normalized growth,"locus YBR279W, strain paf1, active compounds read low",1.02
same,normalized growth,"locus YCL011C, strain gbp2, active compounds read low",1.04
same,normalized growth,"locus YCL016C, strain dcc1, active compounds read low",1.02
same,normalized growth,"locus YCL029C, strain bik1, active compounds read low",0.998
same,normalized growth,"locus YCL069W, strain vba3, active compounds read low",1.03
same,normalized growth,"locus YCR088W, strain abp1, active compounds read low",1.04
same,normalized growth,"locus YDL005C, strain med2, active compounds read low",1.05
same,normalized growth,"locus YDL035C, strain GPR1, active compounds read low",1.03
same,normalized growth,"locus YDL040C, strain nat1, active compounds read low",1.04
same,normalized growth,"locus YDL074C, strain BRE1, active compounds read low",1.04
same,normalized growth,"locus YDL101C, strain DUN1, active compounds read low",1.02
same,normalized growth,"locus YDL185W, strain tfp1, active compounds read low",1.01
same,normalized growth,"locus YDL192W, strain arf1, active compounds read low",1
same,normalized growth,"locus YDR001C, strain nth1, active compounds read low",1.03
same,normalized growth,"locus YDR069C, strain doa4, active compounds read low",0.995
same,normalized growth,"locus YDR101C, strain arx1, active compounds read low",1.02
same,normalized growth,"locus YDR137W, strain rgp1, active compounds read low",1.03
same,normalized growth,"locus YDR159W, strain sac3, active compounds read low",1.1
same,normalized growth,"locus YDR162C, strain NBP2, active compounds read low",1.03
same,normalized growth,"locus YDR195W, strain ref2",1.04
same,normalized growth,"locus YDR297W, strain sur2, active compounds read low",1.02
same,normalized growth,"locus YDR318W, strain mcm21, active compounds read low",1.02
same,normalized growth,"locus YDR334W, strain swr1, active compounds read low",1.03
same,normalized growth,"locus YDR335W, strain msn5, active compounds read low",1.02
same,normalized growth,"locus YDR388W, active compounds read low",0.995
same,normalized growth,"locus YDR392W, strain spt3, active compounds read low",1.03
same,normalized growth,"locus YDR502C, strain sam2, active compounds read low",1.03
same,normalized growth,"locus YEL003W, strain gim4, active compounds read low",1.03
same,normalized growth,"locus YEL037C, strain rad23, active compounds read low",1.02
same,normalized growth,"locus YEL061C, strain CIN8 (second series), active compounds read low",1.04
same,normalized growth,"locus YEL061C, strain CIN8, active compounds read low",1.01
same,normalized growth,"locus YER015W, strain faa2, active compounds read low",1.01
same,normalized growth,"locus YER016W, strain bim1, active compounds read low",1.04
same,normalized growth,"locus YER110C, active compounds read low",1.03
same,normalized growth,"locus YER111C, strain swi4, active compounds read low",1.01
same,normalized growth,"locus YER155C, strain BEM2 (second series), active compounds read low",1.08
same,normalized growth,"locus YER155C, strain BEM2, active compounds read low",1.05
same,normalized growth,"locus YER167W, strain BCK2, active compounds read low",1.02
same,normalized growth,"locus YFR010W, strain ubp6, active compounds read low",1.03
same,normalized growth,"locus YGL078C, strain dbp3, active compounds read low",1.01
same,normalized growth,"locus YGL086W, strain mad1, active compounds read low",1.02
same,normalized growth,"locus YGL167C, strain pmr1, active compounds read low",1.03
same,normalized growth,"locus YGL173C, strain kem1, active compounds read low",1.03
same,normalized growth,"locus YGL227W, strain vid30, active compounds read low",1.05
same,normalized growth,"locus YGL240W, strain doc1, active compounds read low",1.06
same,normalized growth,"locus YGL248W, strain PDE1, active compounds read low",0.998
same,normalized growth,"locus YGL253W, strain hxk2, active compounds read low",1.05
same,normalized growth,"locus YGR135W, strain pre9, active compounds read low",1.01
same,normalized growth,"locus YGR252W, strain gcn5, active compounds read low",1.01
same,normalized growth,"locus YHR013C, strain ard1, active compounds read low",1.05
same,normalized growth,"locus YHR027C, strain rpn1, active compounds read low",1.02
same,normalized growth,"locus YHR030C, strain SLT2, active compounds read low",0.985
same,normalized growth,"locus YHR079C, strain IRE1 (second series), active compounds read low",1.02
same,normalized growth,"locus YHR079C, strain IRE1, active compounds read low",0.999
same,normalized growth,"locus YHR094C, strain hxt1, active compounds read low",1.02
same,normalized growth,"locus YHR129C, strain ARP1, active compounds read low",1.01
same,normalized growth,"locus YHR142W, strain chs7, active compounds read low",1.05
same,normalized growth,"locus YHR200W, strain rpn10, active compounds read low",0.994
same,normalized growth,"locus YIL066C, strain RNR3, active compounds read low",1.02
same,normalized growth,"locus YIL073C, strain SPO22, active compounds read low",1.1
same,normalized growth,"locus YIL125W, strain kgd1, active compounds read low",1.02
same,normalized growth,"locus YIR030C, strain dcg1, active compounds read low",1.01
same,normalized growth,"locus YJL092W, strain hpr5, active compounds read low",1.03
same,normalized growth,"locus YJL095W, strain BCK1 (second series), active compounds read low",1.02
same,normalized growth,"locus YJL095W, strain BCK1, active compounds read low",0.995 and 1.01
same,normalized growth,"locus YJL115W, strain asf1, active compounds read low",1.05
same,normalized growth,"locus YJL129C, strain trk1, active compounds read low",1.14 [resistant] (active)
same,normalized growth,"locus YJL134W, strain LCB3, active compounds read low",1.02
same,normalized growth,"locus YJL154C, strain vps35, active compounds read low",1.04
same,normalized growth,"locus YJL164C, strain tpk1, active compounds read low",1.01
same,normalized growth,"locus YJL166W, strain qcr8, active compounds read low",1.05
same,normalized growth,"locus YJL168C, strain set2, active compounds read low",1.02
same,normalized growth,"locus YJL187C, strain SWE1 (second series), active compounds read low",0.997
same,normalized growth,"locus YJR043C, strain POL32, active compounds read low",1.03
